Screening results (PubChem BioAssay)
HIF activator – HIF pathway transcriptional activation. U2OS HRE-luciferase reporter, luminescence; normalized: DMSO 0%, desferrioxamine 100%. activation, % at 7.5 µM (by protocol). 300,000 tested, 0.32% active. AID 1910;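 active = mean activation of at least 10% of the iron chelator positive control signal, with at least half of replicates also reaching 10%; inconclusive = mean and replicate majority disagree about reaching 10%; inactive = mean and most replicates under 10%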
p-CIP stab down – p/CIP protein destabilization. Q05BA5. F442A p/CIP-EGFP cells, EGFP fluorescence, 16 h. decrease of EGFP signal, % at 10 µM. 290,000 tested, 0.01% active. AID 1984;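 active = EGFP signal decrease of at least 30% at 10 µM or well 3 SD below plate mean, unless failing retest; inactive = the rest, including hits failing retest or dose response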
Target sequence (Q05BA5 1-1403): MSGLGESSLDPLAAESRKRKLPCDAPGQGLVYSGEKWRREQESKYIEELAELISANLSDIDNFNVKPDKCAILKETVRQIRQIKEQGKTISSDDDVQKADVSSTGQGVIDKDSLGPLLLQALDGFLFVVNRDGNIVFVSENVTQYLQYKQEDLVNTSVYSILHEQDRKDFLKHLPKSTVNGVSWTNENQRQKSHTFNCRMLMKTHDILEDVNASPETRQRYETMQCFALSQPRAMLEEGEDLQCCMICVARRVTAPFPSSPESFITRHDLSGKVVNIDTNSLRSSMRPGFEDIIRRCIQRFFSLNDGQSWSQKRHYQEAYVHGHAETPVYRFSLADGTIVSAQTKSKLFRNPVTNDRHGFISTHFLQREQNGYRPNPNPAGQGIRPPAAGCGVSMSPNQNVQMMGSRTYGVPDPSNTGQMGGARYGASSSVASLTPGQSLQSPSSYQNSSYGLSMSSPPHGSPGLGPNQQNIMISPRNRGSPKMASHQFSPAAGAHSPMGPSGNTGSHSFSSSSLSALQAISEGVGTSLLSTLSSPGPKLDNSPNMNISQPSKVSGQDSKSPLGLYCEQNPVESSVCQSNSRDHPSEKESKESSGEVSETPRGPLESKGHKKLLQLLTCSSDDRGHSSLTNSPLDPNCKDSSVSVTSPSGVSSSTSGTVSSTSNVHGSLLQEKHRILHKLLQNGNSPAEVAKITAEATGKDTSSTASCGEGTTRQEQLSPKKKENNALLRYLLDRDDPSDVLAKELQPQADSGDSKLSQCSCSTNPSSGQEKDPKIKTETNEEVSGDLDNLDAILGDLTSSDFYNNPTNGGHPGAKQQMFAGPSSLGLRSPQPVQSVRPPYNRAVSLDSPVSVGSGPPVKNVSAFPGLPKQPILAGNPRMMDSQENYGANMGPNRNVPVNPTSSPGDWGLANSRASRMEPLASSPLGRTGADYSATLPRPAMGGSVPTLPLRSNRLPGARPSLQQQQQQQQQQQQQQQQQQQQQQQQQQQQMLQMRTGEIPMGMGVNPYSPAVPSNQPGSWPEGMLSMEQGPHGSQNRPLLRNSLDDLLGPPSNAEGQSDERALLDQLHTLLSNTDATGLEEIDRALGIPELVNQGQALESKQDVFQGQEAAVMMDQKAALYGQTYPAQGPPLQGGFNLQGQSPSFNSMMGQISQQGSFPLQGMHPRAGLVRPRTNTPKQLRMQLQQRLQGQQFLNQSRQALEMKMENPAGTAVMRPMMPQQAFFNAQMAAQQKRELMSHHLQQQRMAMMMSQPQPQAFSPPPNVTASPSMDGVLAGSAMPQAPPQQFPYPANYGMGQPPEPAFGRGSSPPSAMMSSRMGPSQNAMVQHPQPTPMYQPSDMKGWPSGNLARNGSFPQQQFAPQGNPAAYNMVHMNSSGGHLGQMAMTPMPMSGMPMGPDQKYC
Platelet DG rel – platelet dense granule release activity; 300,000 tested, 0.22% active; inhibition, %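 (compounds screened at 7.5 µM in platelet-rich plasma)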; human platelet-rich plasma, SFLLRN dense granule ATP release, luminescence;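 active = mean replicate score, as percent of positive control, at or above 50; inconclusive = mean below 50 but at least one replicate at or above 50; inactive = mean and every replicate below 50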
AHR activator – activators of human aryl hydrocarbon receptor; 320,000 tested, 2.5% active; AID 2796; AHR-responsive luciferase reporter cells, luminescence; P35869; activation, % at 5 µM; in the data active = activation above about 47%
PolyA inhibitor – blocks polyadenylation in yeast reporter cells; S. cerevisiae SKY197-pL101 polyadenylation reporter, beta-gal luminescence; efflux-impaired pdr1/pdr3 knockout yeast; score 100 = 6 SD above DMSO; activity score, % at 12 µM; 300,000 tested, 0.02% active; AID 1875;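 active = lowest replicate activity score at least 50, where 100 means six control SD above control mean; inconclusive = lowest score under 50 but half or more replicates reach 50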;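 also: yeast exposed to compound for 9 h at 30 °C; higher score means more reporter readthrough which indicates perturbed polyadenylation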
A number is an active result; . = inactive; ? = inconclusive; / = not tested or not shown. Rows were chosen to be rich in hits. Some 2.8% of all compounds tested hit in one or more screens of this group.

SMILES	HIF activator	p-CIP stab down	Platelet DG rel	AHR activator	PolyA inhibitor
Cc1nc(Nc2ccc3c(c2)OCCO3)c2oc3ccccc3c2n1	.	.	.	.	.
Cn1c(N/N=C/c2c[nH]c3ccccc23)nc2ccccc21	.	.	.	56	.
CCC(NC(=O)C1C2C=CC(C2)C1C(=O)O)c1ccc(C)cc1 (centres undefined)	.	.	.	.	.
CCc1nc(NCc2cccnc2)c2oc3ccccc3c2n1	.	.	.	64	.
CCOC(=O)c1cc(-c2csc(N/N=C/c3ccccc3Cl)n2)on1	/	.	/	50	.
CCOC(=O)N1CCN(c2ncnc3c2[nH]c2ccc(OC)cc23)CC1	.	.	.	.	.
O=C(Nc1ccc(Cl)cc1C(=O)Nc1ccc(Br)cn1)c1ccco1	.	.	.	61	.
O=C(N/N=C/c1cccs1)c1cccc2cc[nH]c12	.	.	.	.	.
Cc1ccc(NCCC(=O)c2cccs2)cc1C	.	.	.	48	.
O=C1N=c2ccccc2=C1c1[nH]c(=S)[nH]c1O	.	.	?	61	.
Fc1ccc2cc(-c3cccnc3)ncc2c1	/	/	/	.	/
Cc1occc1C(=O)N/N=C/c1c(O)ccc2ccccc12	91	.	.	.	.
CC(C)n1cc(CN2CCN(CCc3ccccc3)C(CCO)C2)cn1 (centres undefined)	.	.	.	.	.
Cc1nn(-c2ccccn2)c2c1-c1nc(N)ncc1CC2	.	.	.	62.9	.
CC(=O)N1CCCC1(C(=O)O)c1ccccc1 (centres undefined)	.	.	.	.	?
COc1ccccc1N1CCN(C2CCCN(C(=O)CCN3CCCCO3)C2)CC1 (centres undefined)	.	.	.	.	.
CC(=O)c1c(C)[nH]c(C(=O)NC2=NCCS2)c1C	.	.	.	75	.
O=C(N/N=C/c1cccnc1)c1cc(-c2cccs2)nc2ccccc12	.	.	.	76	.
CCc1noc(C)c1C(=O)N(C)CC(=O)Nc1ccc(Br)cc1C	.	/	.	.	.
CC(=O)OCC(=O)Nc1c(C)cc(C)cc1C	.	.	.	.	.
CCCn1c(-c2ccc(OC)cc2)nc2ccccc21	.	.	.	.	.
Cc1ccc(O)c(NC(=O)c2ccc3c(c2)C(=O)N(Cc2ccco2)C3=O)c1	32	.	.	.	.
CCC(CC)C(=O)Nc1nnc(-c2cccs2)s1	.	.	.	73	.
Cc1nnc(C)n1/N=C/c1cc2ccccc2nc1Cl	.	.	.	.	.
CC1=C(CC(=O)c2ccccc2)C(=O)c2ccccc2C1=O	.	.	.	48	.
SMILES	HIF activator	p-CIP stab down	Platelet DG rel	AHR activator	PolyA inhibitor
Clc1nc(-c2cccnc2)nc2scc(-c3ccccc3)c12	.	.	.	68	.
Cn1c(=O)cc(OCC(=O)NC2CCCCC2)c2ccccc21	.	.	.	.	?
Cc1cc(N/N=C/c2ccc(N(C)C)cc2)c2ccccc2n1	.	.	.	49	.
CCOC(=O)C1=c2/c(=C/c3ccncc3)c(N)c(C(=O)OC)n2C(=O)C(c2ccncc2)S1 (centres undefined)	.	.	.	.	.
COCCNC(=O)CSc1nc2ccc(N3CCOCC3)cc2c(=O)n1CCc1ccccc1	.	.	.	73	.
Cc1ccc(S(=O)(=O)N2CCN(c3ccccn3)CC2)cc1	47.8	.	.	.	.
CCOC(=O)c1cn(CC(=O)Nc2ccc(OC)cc2OC)nn1	.	.	.	.	.
CCOC(=O)c1sc(=S)n(-c2ccccc2)c1C	19	.	.	.	.
COc1cc(-c2cc(=O)c3c(O)cc(O)cc3o2)ccc1O	.	.	.	.	.
O=C(Cn1cnc2ccccc2c1=O)NCc1ccc2c(c1)OCO2	/	.	/	.	/
O=C(Nc1nc2ccccc2s1)c1ccc([N+](=O)[O-])o1	.	.	.	.	.
CC(=O)Nc1cc2c(cc1NC(=O)Cn1nc(-c3ccc4c(c3)OCCO4)ccc1=O)OCCO2	.	.	.	.	.
COc1ccc(C(=O)Nc2cc(Cl)ccc2OC(=O)c2ccc(OC)cc2)cc1	/	.	.	.	.
COc1ccc(-c2ccc(/C=C3/C(=N)N4C=CSC4=NC3=O)o2)c([N+](=O)[O-])c1	.	.	.	49	.
O=C1CN(C(=O)c2ccc(Br)o2)C(c2ccccc2)c2cc(Cl)ccc2N1 (centres undefined)	.	.	.	65.8	.
O=C(Cc1ccc(F)cc1)N1CCOCC1	.	.	.	.	.
COc1cc(NC(=O)C2CCCO2)c(OC)cc1NC(=O)c1ccccc1 (centres undefined)	.	.	.	78	.
O=C(N/N=C/c1ccc2c(c1)OCO2)C1CC1	.	.	.	67	.
Cc1cc(N/N=C/c2c[nH]c3ccccc23)c2ccccc2n1	.	.	.	58	.
Cc1nc2sc(C(c3ccco3)N3CCN(c4ccccc4F)CC3)c(O)n2n1 (centres undefined)	.	.	.	.	.
COc1ccc(/C=C(\C#N)C(=O)N2COCC2(C)C)cc1	.	.	.	.	.
COc1cccc(/C=N/n2c(-c3n[nH]c4c3CCC4)n[nH]c2=S)c1OC	.	.	.	51	.
C=CCc1c(C)nc(-c2ccccc2)nc1Nc1ccc(O)cc1	.	.	.	.	.
Cc1nc(Nc2ccccc2F)c2oc3ccccc3c2n1	.	.	.	56	.
Cc1ccc(S(=O)(=O)N2CCCC(C(=O)NCCc3ccc(S(N)(=O)=O)cc3)C2)cc1 (centres undefined)	.	.	.	.	.
SMILES	HIF activator	p-CIP stab down	Platelet DG rel	AHR activator	PolyA inhibitor
COc1ccccc1N1C(=O)N(C(C)=O)C2C1Nc1ccccc1N2C (centres undefined)	.	.	.	60	.
CN(C)c1cccc(C(=O)NNC(=O)CSc2ccccc2)c1	.	.	.	.	.
COc1cccc(/C=N\NC(C)=O)c1OC/C=C/c1ccccc1	.	.	.	/	.
Nc1ccc2nc(C(F)(F)F)[nH]c2c1	.	.	.	.	.
CCc1nnc(NC(=O)CSc2ccc(-c3nc4ccc(C)cc4[nH]3)cn2)s1	.	.	.	66	.
COc1ccccc1NC(=O)c1ccc(S(=O)(=O)N(C)C)cc1	.	.	.	.	.
O=C(Nc1ccc(Cl)cc1)c1ccc2ncsc2c1	.	.	/	49	.
CCOc1cc2nc(-c3ccc(OC)c(OC)c3)nc(N3CCOCC3)c2cc1OC	.	.	.	.	.
CCOc1ccc2[nH]c3c(N4CCN(C(=O)c5ccco5)CC4)ncnc3c2c1	.	.	.	.	.
COc1cc(C#Cc2c(-c3cncn3C)n(C)c3ccc(-c4cnc(OC)nc4)cc23)cc(OC)c1	/	/	/	51	/
Cc1ccnc(NC(c2cccnc2)c2ccc3cccnc3c2O)c1 (centres undefined)	11	.	.	.	.
COCC(=O)NCCNc1nc2ccc(C)cc2cc1C	.	.	.	.	.
Cc1cc(=O)c2ccccc2n1Cc1ccccc1	.	.	.	57	.
CC(=O)c1c(C)[nH]c(C(=O)Nc2ccccc2N2CCOCC2)c1C	.	.	.	72	.
Cc1nc(Nc2cccc(F)c2)c2oc3ccccc3c2n1	.	.	.	49	.
CCn1nc(C(=O)NCc2ccco2)c(Cl)c1Cl	.	.	.	.	.
